Each structure is given as a SMILES string. Out of some 310,000 compounds screened, about 14,000 (4.5%) showed an effect of 50% or more. The effect is printed as a negative number. The full list was thinned out, with strong results kept by preference.
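Further: peak tail current of the secondary pulse compared with the same well before compound.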

For this test, the target named is human ether-à-go-go-related gene (hERG) potassium channel (human, UniProt Q12809). Nature of the test: primary screen, population patch clamp on CHO cells stably expressing hERG; higher = less effect of the substance.
Sequence of human ether-à-go-go-related gene (hERG) potassium channel (Q12809 whole entry, looked up): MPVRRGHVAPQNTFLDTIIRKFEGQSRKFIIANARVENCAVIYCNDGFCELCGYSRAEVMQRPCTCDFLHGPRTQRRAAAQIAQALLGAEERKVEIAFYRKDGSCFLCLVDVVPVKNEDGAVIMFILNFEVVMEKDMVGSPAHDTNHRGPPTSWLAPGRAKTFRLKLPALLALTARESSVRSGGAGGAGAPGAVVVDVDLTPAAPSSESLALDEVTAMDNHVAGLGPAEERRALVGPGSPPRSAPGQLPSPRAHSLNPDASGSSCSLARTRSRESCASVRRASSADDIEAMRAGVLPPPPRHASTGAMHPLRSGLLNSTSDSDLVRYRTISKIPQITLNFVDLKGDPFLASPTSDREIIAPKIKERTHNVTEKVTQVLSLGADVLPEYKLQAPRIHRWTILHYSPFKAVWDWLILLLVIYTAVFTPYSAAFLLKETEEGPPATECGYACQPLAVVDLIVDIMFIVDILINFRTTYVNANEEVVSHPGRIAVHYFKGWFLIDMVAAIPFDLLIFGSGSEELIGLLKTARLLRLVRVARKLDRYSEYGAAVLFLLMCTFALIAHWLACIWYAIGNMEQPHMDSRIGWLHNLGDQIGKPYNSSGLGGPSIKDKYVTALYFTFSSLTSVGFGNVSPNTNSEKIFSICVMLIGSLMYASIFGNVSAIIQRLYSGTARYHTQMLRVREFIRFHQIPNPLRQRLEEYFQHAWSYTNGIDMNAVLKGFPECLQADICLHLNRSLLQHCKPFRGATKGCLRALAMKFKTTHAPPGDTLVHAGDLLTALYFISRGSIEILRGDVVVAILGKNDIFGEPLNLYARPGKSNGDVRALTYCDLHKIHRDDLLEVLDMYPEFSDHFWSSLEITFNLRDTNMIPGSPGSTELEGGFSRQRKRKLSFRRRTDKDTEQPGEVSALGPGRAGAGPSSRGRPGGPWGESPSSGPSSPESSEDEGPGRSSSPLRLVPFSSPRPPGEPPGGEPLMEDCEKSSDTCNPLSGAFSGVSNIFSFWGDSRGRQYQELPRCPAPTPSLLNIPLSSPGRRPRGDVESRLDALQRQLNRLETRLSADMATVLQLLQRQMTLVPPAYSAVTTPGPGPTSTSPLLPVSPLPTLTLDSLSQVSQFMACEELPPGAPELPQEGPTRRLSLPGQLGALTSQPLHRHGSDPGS
As to `CCOC(=O)N1CCC(NC(=O)CC2C(=O)NCCN2Cc2ccccc2)CC1` (stereo not shown), the “hERG current change (%, negative = inhibition) at 10uM” value is reported as -1.48%.
As to `CCOC(=O)C1(CCCc2ccccc2)CCN(C(=O)[C@@H]2C[C@@H](C)NC(=S)N2)CC1`, the “hERG current change (%, negative = inhibition) at 10uM” value is -25.1%.
With `COc1cccc(CN(CC(=O)NCC2CCCO2)C(=O)CCC(=O)Nc2cc(C)on2)c1` (stereo not shown) the figure was -0.822%; with `OCCC1CN(Cc2ccsc2)CCN1C1CCCC1` (stereo not shown), -9.06%; with `CC(=O)Nc1ccc(NC(=O)C(C)N(C)CC(=O)Nc2ccccc2Br)cc1` (stereo not shown), 8.29%.
With `CC#CC(=O)N1CCC(CCc2ccccc2)(C(=O)OCC)CC1` the figure was -61.4%; with `COc1ccc(Cl)cc1N/C(N)=N/c1nc(C)cc(C)n1`, -84.2%.
As for `O=C(NC1CCCC1)C(NS(=O)(=O)c1cccc2nsnc12)c1ccccc1` (stereo not shown), the “hERG current change (%, negative = inhibition) at 10uM” value was found to be -10.5%.
As to `O=C(NCC(c1ccco1)N1CCc2ccccc21)c1c(F)cccc1F` (stereo not shown), the “hERG current change (%, negative = inhibition) at 10uM” value was -7.53%.
In the case of `N#Cc1nc(-c2cccs2)oc1NCCc1ccccc1`, the “hERG current change (%, negative = inhibition) at 10uM” value is 3.08%.
With `O=C(COC(=O)c1ccc2ncsc2c1)Nc1cccc(Cl)c1` the figure was 2.07%.
Regarding `COc1ccc(CN(C)CC(=O)NC(C)c2ccccc2)c(OC)c1` (stereo not shown), the “hERG current change (%, negative = inhibition) at 10uM” value is given as -13.8%.
As to `CCc1cc(=O)oc2cc(OS(C)(=O)=O)ccc12`, the “hERG current change (%, negative = inhibition) at 10uM” value stood at -5.44%.
Regarding `O=C(c1ccco1)N1CCN(Cc2nnc(-c3ccccc3)o2)CC1`, the “hERG current change (%, negative = inhibition) at 10uM” value is -55.5%.
With `O=C(Nc1ncnc2sc3c(c12)CCC3)c1ccco1` the figure was -4.5%.
As to `Cc1ccc(C(=O)N/C(=C\c2sccc2C)C(=O)NCCCN2CCOCC2)cc1`, the “hERG current change (%, negative = inhibition) at 10uM” value is listed as -17.7%.
In the case of `Cc1cc(N2CCN(c3ccccc3)CC2)nc(-c2ccccc2O)n1`, the “hERG current change (%, negative = inhibition) at 10uM” value is 6.15%.
With `COC(=O)c1cc2occc2n1Cc1ccc(Cl)cc1` the figure was 9.68%; with `C[C@H]1CN=C(Nc2ccccc2)N1CC1CCC1`, -0.391%.
In the case of `COC1CCCCC1NCCc1ccccc1.O=C(O)C(=O)O` (stereo not shown) it was -0.725%; in that of `CN(Cc1cccnc1)Cc1cn(Cc2ccccc2)nc1-c1ccc2c(c1)OCO2`, -11.7%; in that of `Cc1cc(C)nc(-n2nc(C)c3c(C(F)F)cc(C)nc32)n1`, 15.3%.
Take `NNC(=O)c1cc2c(s1)-c1cc(Cl)ccc1SC2`: the “hERG current change (%, negative = inhibition) at 10uM” value is on record as 10.3%.
For `CN1CCNC(=O)C1CC(=O)NCCC1=CCCCC1` (stereo not shown), the “hERG current change (%, negative = inhibition) at 10uM” value is 18.2%.
In the case of `Cc1cc(=O)n2c3ccccc3n(CC(O)CN3CCN(Cc4ccccc4)CC3)c2c1C#N` (stereo not shown) it was -62.8%.
For `CN(Cc1nccs1)C(=O)C1CCC(=O)N(Cc2ccccc2F)C1` (stereo not shown), the “hERG current change (%, negative = inhibition) at 10uM” value is recorded as -16.1%.
Take `CCOCCCNC(=O)CN1CCN(Cc2ccccc2C)C1=O`: the “hERG current change (%, negative = inhibition) at 10uM” value is -5.69%.
Take `COc1ccc(CCN(Cc2cc3ccc(C)cc3[nH]c2=O)C(C)=O)cc1OC`: the “hERG current change (%, negative = inhibition) at 10uM” value is listed as -65.1%.
Turning to `CCN(CC(=O)N1CCCCC1)S(=O)(=O)c1ccccc1`, the “hERG current change (%, negative = inhibition) at 10uM” value was -7.12%.
As for `O=C(Cc1nnc(NC(=O)Nc2ccccc2F)s1)NCc1ccccc1`, the “hERG current change (%, negative = inhibition) at 10uM” value was found to be 8.98%.
In the case of `COc1ccc(C(=O)N/C(=C\c2ccc(OC)c(OC)c2)C(=O)N2CCCCC2)cc1`, the “hERG current change (%, negative = inhibition) at 10uM” value was 6.11%.
With `O=C(c1cc(=O)c2cc(Cl)ccc2o1)N1CCN(Cc2ccccc2)CC1` the figure was -70.8%; with `N=c1c(C(=O)NCc2ccc(F)cc2)cc2c(=O)n3ccccc3nc2n1CC1CCCO1` (stereo not shown), -77.4%.
`O=C(c1ccco1)N1N=C(c2ccco2)CC1c1ccc(Cl)cc1Cl` (stereo not shown): the “hERG current change (%, negative = inhibition) at 10uM” value is reported as 11.9%.
With `COCCN1CN(S(=O)(=O)c2ccc(Cl)cc2)c2nc3ccccc3nc21` the figure was -75.9%; with `C#Cc1ccc(CN2CCC(N3CCC(C(=O)NCc4ccccn4)CC3)CC2)cc1`, -72.2%.
For `CCOc1ccccc1NC(=O)CCC(=O)Nc1ccc2nc(N3CCN(C)CC3)cc(C)c2c1`, the “hERG current change (%, negative = inhibition) at 10uM” value was determined as 3.51%.
Take `O=C(CN1CCN(S(=O)(=O)c2ccc(Cl)cc2)CC1)NC1CCCC1`: the “hERG current change (%, negative = inhibition) at 10uM” value is on record as -50.2%.
`CCOc1ccc(S(=O)(=O)N(C)c2ccc(OCC(=O)N3c4ccc(C)cc4C4CN(C)CCC43)cc2)cc1` (stereo not shown): the “hERG current change (%, negative = inhibition) at 10uM” value is -38.5%.
For the molecule `O=C(CSc1nnc(CNC(=O)c2ccco2)o1)Nc1ccccc1`, the “hERG current change (%, negative = inhibition) at 10uM” value is listed as 17.2%.
Turning to `CCN(CC)c1ccc(/C=N/NS(=O)(=O)c2ccc(CNC(C)=O)cc2)cc1`, the “hERG current change (%, negative = inhibition) at 10uM” value stood at 13.2%.
On to `O=C(CCCNC(=O)c1ccc(Cl)cc1)Nc1ccccc1F`, for which the “hERG current change (%, negative = inhibition) at 10uM” value is recorded as 7%.
Take `COC(=O)C1C(O)=C(C=Nc2ccc3ccccc3c2)C(=O)CC1(C)C` (stereo not shown): the “hERG current change (%, negative = inhibition) at 10uM” value is reported as -8.23%.
In the case of `Clc1ccc(-c2nnc(NCCN3CCCC3)c3ccccc23)cc1` it was -71.3%; in that of `Cc1cc(O)c(NC(=O)c2ccc(Br)o2)cc1C`, -7.04%.
As to `COCCN(Cc1cn(C)nc1-c1ccccc1F)C(C)C`, the “hERG current change (%, negative = inhibition) at 10uM” value is 15.5%.
For `O=C(N/N=C/c1cccnc1)C1CC1(c1ccccc1)c1ccccc1` (stereo not shown), the “hERG current change (%, negative = inhibition) at 10uM” value is given as -55.6%.
With `Cc1nn(CC(=O)NCc2ccc(C(=O)O)cc2)c(C)c1[N+](=O)[O-]` the figure was 21.5%; with `CCCCn1c(CN2CCN(CCO)CC2)nc2ccccc21`, -66%; with `COc1ccc(-c2noc(CCC(=O)NCCc3cccc(C)c3)n2)cc1`, -0.562%.
For the molecule `COc1ccc(N2CCN(C(=O)C(=O)c3c(C)[nH]c4ccccc34)CC2)cc1`, the “hERG current change (%, negative = inhibition) at 10uM” value stood at -14.1%.
Consider `CCCCN(C(=O)C1CCC1)c1c(N)n(CC(C)C)c(=O)[nH]c1=O`, for which the “hERG current change (%, negative = inhibition) at 10uM” value was 1.74%.
For the molecule `O=C(COC(=O)c1cc([N+](=O)[O-])ccc1N1CCOCC1)Nc1ncc(Cl)cc1Cl`, the “hERG current change (%, negative = inhibition) at 10uM” value is -29.2%.
On to `COc1ccc(N/C(N)=N/c2nc(C)cc(C)n2)c(OC)c1`, for which the “hERG current change (%, negative = inhibition) at 10uM” value is reported as -26.4%.
Consider `Cc1ccc(OCC(O)Cn2c(=N)n(Cc3ccccc3)c3ccccc32)cc1.Cl` (stereo not shown), for which the “hERG current change (%, negative = inhibition) at 10uM” value is -81.6%.
With `CN1CCN(S(=O)(=O)c2ccc([N+](=O)[O-])cc2)CC1` the figure was -14.6%; with `CC1CCN(CCCOc2ccc(OCc3ccccc3)cc2)CC1.O=C(O)C(=O)O`, -71.4%.
On to `Cc1cc(C)c(S(=O)(=O)Nc2cccc3nsnc23)c(C)c1`, for which the “hERG current change (%, negative = inhibition) at 10uM” value was -3.18%.
In the case of `Cc1ccc(N2C(=O)C(CC(=O)Nc3cccc(F)c3)N(C3CC3)C2=O)cc1` (stereo not shown) it was -7.13%; in that of `Cc1cc(F)ccc1S(=O)(=O)Nc1ccccc1C(=O)Nc1ccccc1-c1nc2ccccc2[nH]1`, 4.92%; in that of `Cc1cc(C)c(NC(=O)CSc2nnc(-c3ccncc3)n2Cc2ccco2)c(C)c1`, -31.6%.
Turning to `Cc1ccc(NC(=O)C2CCN(S(=O)(=O)c3c(C)noc3/C=C/N(C)C)CC2)cc1`, the “hERG current change (%, negative = inhibition) at 10uM” value was -5.19%.
For `Cc1cc(NC(=O)CSc2nc(-c3ccc(Cl)cc3)cs2)no1`, the “hERG current change (%, negative = inhibition) at 10uM” value is -5.45%.
`O=C(CN1CCCCC1)Nc1cc(Cl)ccc1Oc1ccccc1`: the “hERG current change (%, negative = inhibition) at 10uM” value is 12.5%.
Regarding `CCCn1c(SCC(=O)c2[nH]c(C)c(C(C)=O)c2C)n[nH]c1=O`, the “hERG current change (%, negative = inhibition) at 10uM” value is reported as -1.57%.
In the case of `CCCC[n+]1c2ccccc2cc2ccccc21.[I-]` it was -32.9%; in that of `O=C(N/N=C/c1ccc(-c2cccc(C(F)(F)F)c2)o1)c1ccccc1Br`, 3.21%; in that of `CCCCn1c(N)c(N(CCOC)C(=O)c2nn(CC)c(=O)c3ccccc23)c(=O)[nH]c1=O`, 6.82%.
For `Cc1nn(-c2ccccc2)c(N2CCCC2)c1/C=N/NC(=O)c1ccccc1O`, the “hERG current change (%, negative = inhibition) at 10uM” value was found to be -2.88%.
For `Cl.Clc1ccc(OCc2nnc(SCCN3CCCCC3)n2Cc2ccco2)cc1`, the “hERG current change (%, negative = inhibition) at 10uM” value is -75.9%.
With `CCN(CC(=O)NCc1cccs1)C(=O)c1cc(S(=O)(=O)N2CCCCC2)ccc1Cl` the figure was -40.2%.
For `COc1ccc(C(CC(=O)N2CCC3(CC2)OCCO3)NS(=O)(=O)c2ccc(OC)cc2)cc1` (stereo not shown), the “hERG current change (%, negative = inhibition) at 10uM” value is 7.14%.
In the case of `Cc1ccc(NS(=O)(=O)c2cc([N+](=O)[O-])ccc2NNC(=S)Nc2cc(C)ccc2C)c(C)c1` it was -0.00412%.
Take `COc1ccc(C(=O)NC2CC2)cc1OC1CCN(Cc2cc(C)c(C)cc2C)CC1`: the “hERG current change (%, negative = inhibition) at 10uM” value is recorded as -83.1%.
Consider `O=C(CN1CCC(C(=O)c2ccc(F)cc2)CC1)NCc1ccccc1F`, for which the “hERG current change (%, negative = inhibition) at 10uM” value was determined as -39.6%.
In the case of `COc1ccc(C(OCC(O)CNC(C)c2ccccc2)c2ccc(OC)cc2)cc1` (stereo not shown), the “hERG current change (%, negative = inhibition) at 10uM” value is reported as -52.4%.
As for `Cc1ccc(SCCc2cc[n+](CC(=O)c3ccccc3)cc2)cc1`, the “hERG current change (%, negative = inhibition) at 10uM” value is given as -70.5%.
With `OCCC1CN(Cc2ccon2)CCN1Cc1ccc(F)c(F)c1` (stereo not shown) the figure was -13.9%.
Regarding `O=c1[nH]c(=S)c2ncn(-c3ccccc3)c2[nH]1`, the “hERG current change (%, negative = inhibition) at 10uM” value is 11.7%.
For the molecule `CC1CN(C)C(C)C/C1=N/Oc1ccccc1[N+](=O)[O-].Cl` (stereo not shown), the “hERG current change (%, negative = inhibition) at 10uM” value was -26.5%.
In the case of `CCOc1ccc(CCNC(=O)CCS(=O)(=O)c2ccc(Br)cc2)cc1OCC`, the “hERG current change (%, negative = inhibition) at 10uM” value is listed as 13.8%.
`N/C(=N\OC(=O)CSc1ccccc1)c1ccncc1`: the “hERG current change (%, negative = inhibition) at 10uM” value worked out at 0.55%.
In the case of `O=C(c1ccc(F)cc1)N1CCC(C(=O)N2CCN(Cc3ccc4c(c3)OCO4)CC2)CC1`, the “hERG current change (%, negative = inhibition) at 10uM” value is recorded as -10.5%.
As for `Cc1cc(C(=O)N2CCCC(N3CCN(c4ccccc4C)CC3)C2)nc(C)n1` (stereo not shown), the “hERG current change (%, negative = inhibition) at 10uM” value was 4.27%.
`Cc1cc(S(=O)(=O)NCc2ccco2)c(C)cc1Cl`: the “hERG current change (%, negative = inhibition) at 10uM” value was 14.1%.

The record behind these values is article PMC4336329 (PLoS ONE, 2015).
